# In PubChem BioAssay AID449 (The Scripps Research Institute Molecular Screening Center, 2006):
# About 320 (0.57%) of roughly 56,000 compounds were called active. This is one part of a sample in which actives are shown more often than they occur.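 How the source made its calls: active means activation above a cutoff set at the mean activation of all tested compounds plus 3 SD (cut at about 54% in these data); inactive means the rest, inconclusive results apart.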
# Target: Sphingosine 1-phosphate receptor 1 (Homo sapiens) (UniProt P21453)
# Experiment: S1P1 agonists and agonism potentiators, primary screen, cell-based, primary and confirmation screens, CRE-bla reporter (AID 449);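 further: forskolin at 4 µM as EC80 and the EC20 agonist is SEW2871; 100% = SEW2871 at its EC100 plus forskolin at EC80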
# Details: S1P1 CRE-bla cells, forskolin, beta-lactamase FRET, potentiator mode, at 9.5 µM, stronger effect = higher value, 100% = saturating reference agonist, 0% = basal, S1P1 agonist co-added at EC20, 2 nM
# [1] = measured here: confirmation screen, triplicate average
# Chain of Sphingosine 1-phosphate receptor 1 (Homo sapiens) (P21453 whole entry, looked up): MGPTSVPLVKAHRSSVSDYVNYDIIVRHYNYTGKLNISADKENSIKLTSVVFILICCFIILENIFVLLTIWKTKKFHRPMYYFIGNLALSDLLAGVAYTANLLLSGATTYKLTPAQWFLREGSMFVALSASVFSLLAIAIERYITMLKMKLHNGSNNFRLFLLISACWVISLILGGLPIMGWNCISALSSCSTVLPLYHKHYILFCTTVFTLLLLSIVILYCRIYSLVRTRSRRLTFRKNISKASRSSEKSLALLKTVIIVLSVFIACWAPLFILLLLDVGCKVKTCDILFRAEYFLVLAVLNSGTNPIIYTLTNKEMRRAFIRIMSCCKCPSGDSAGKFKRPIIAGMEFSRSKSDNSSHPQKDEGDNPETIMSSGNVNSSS
Compound,activation,activation [1] [%]
Cn1c2c(c(=O)n(C)c1=O)CN(Cc1ccco1)CN2,-5.4% (inactive),
CCCn1c(O)c(CN2CCCC(C)C2)c(C)c(C#N)c1=O (stereo unspecified),1% (inactive),
C=C(C)Cn1c(N2CCCC2)nc2c1c(=O)[nH]c(=O)n2C,-3.8% (inactive),
Cn1c(SCC(=O)N2CCOCC2)nnc1-c1ccc(NC(=O)c2ccccc2F)cc1,2.6% (inactive),
CCOC(=O)C1CCCN(C(=O)Cn2ncc3c(=O)oc4ccc(C)cc4c32)C1 (stereo unspecified),-8.1% (inactive),
CCOC(=O)C1C(=O)C=C(c2ccc(OC)cc2)CC1c1ccco1 (stereo unspecified),91.1% (active),86.3
COc1ccc(C)c2sc(=NC(=O)c3ccc(C#N)cc3)n(C)c12,-12.3% (inactive),
Cc1cccc(NC(=O)COc2ccccc2C)n1,15.3% (inactive),
COCCCn1c2nc3ccccc3nc2c2c(=O)n(Cc3ccc(Cl)cc3)c(C)nc21,6% (inactive),
C#CCN1CC(C)/C(=N/O)CC1C (stereo unspecified),-13.4% (inactive),
O=c1oc2c(CN3CCCCC3)c(O)ccc2c2c1CCCCC2,-2.6% (inactive),
Cc1cccc(-c2noc(-c3ccc(F)cc3)n2)c1,1% (inactive),
O=c1c2[nH]c3ccc(Cl)cc3c2ncn1Cc1ccccn1,-22.3% (inactive),
COC(=O)c1c(NC(=O)CCN2CCOCC2)sc2c1CCCC2,-4.7% (inactive),
O=c1c2ccccc2oc2nc3n(c(=O)c12)CCCS3,-24.6% (inactive),
Cn1c(=NC(=O)C2CC2)sc2cc(F)cc(F)c21,0.7% (inactive),
O=P(c1cccs1)(c1cccs1)c1cccs1,-23.6% (inactive),
CSc1nnc(CNC(=O)c2ccccc2)n1-c1ccc(F)cc1,-11.1% (inactive),
COC(=O)c1sc(NC(=O)c2ccc(OC)cc2OC)nc1C,108% (active),94.2
CC12COC3(C(=O)Nc4ccc(Cl)cn4)CC1CCC32C (stereo unspecified),-10.8% (inactive),
O=C(Cn1cnc2c(cnn2-c2ccc(F)cc2)c1=O)NCCc1ccccc1,-3.5% (inactive),

Compound,activation,activation [1] [%]
O=C(NCCN1C(=O)C2C3C=CC(C3)C2C1=O)Nc1ccccn1 (stereo unspecified),1.7% (inactive),
COc1ccc(CSc2nc(N3CCOCC3)c3c(c2C#N)CC(C)(C)OC3)cc1,-11.9% (inactive),
CC(C)(C)Nc1c(N)c(=O)oc2ccccc12,9.1% (inactive),
CC1CSc2nnc(CCc3ccccc3)n21 (stereo unspecified),-14.3% (inactive),
Cc1cccn2c(=O)c3cc(C#N)c(=O)n(CCCN4CCOCC4)c3nc12,-29% (inactive),
Cc1c2cn[nH]c(=O)c2c(C)n1Cc1ccc(F)cc1,-6.4% (inactive),
O=C(c1cc(-c2ccccc2O)on1)N1CCCC1,-19% (inactive),
COc1cc(-c2nc(-c3ccncc3)no2)cc(OC)c1OC,-7% (inactive),
CC(=O)N1CCN(C(=O)c2cccc(S(=O)(=O)Nc3ccc(C)cc3)c2)CC1,-12.2% (inactive),
COc1ccc(OC)c(C(=O)CSc2nnc(-c3cccs3)o2)c1,-31.3% (inactive),
Cc1cc(N2CCN(Cc3ccc4c(c3)OCO4)CC2)n2ncnc2n1,3.4% (inactive),
Cc1ccccc1OCC(=O)Nc1ccc(N2CCN(C(=O)C(C)C)CC2)c(Cl)c1,92.5% (active),68.2
CN(C)/C=C/c1c(C#N)c(=O)ncn1Cc1ccccc1,-5.6% (inactive),
c1csc(-c2cn3c(n2)SCC3)c1,-25.6% (inactive),
CCSC1(SCC)N=C(N)C2(C#N)C(c3ccccc3)NC(C)=CC12C#N (stereo unspecified),2.3% (inactive),
CCSC(C)CC1C/C(=N/O)c2c(C)noc2C1 (stereo unspecified),-5.8% (inactive),
CCOC(=O)N1CCN(C(=O)C2CCCN(c3ncnc4c3sc3cccc(F)c34)C2)CC1 (stereo unspecified),-8.7% (inactive),
CC(C)Oc1ccc(C(=O)Nc2cc(=O)n(C)c(=O)n2C)cc1,-4.5% (inactive),
C=C(Br)CN1CCN(CC(=C)Br)CC1,-15.8% (inactive),
CCCC(=O)N1c2ccccc2NC2=C(C(=O)CCC2)C1c1ccc(F)cc1 (stereo unspecified),-9.6% (inactive),
O=C(CCN1C(=O)COc2ccccc21)NCCCN1CCN(c2ccc(F)cc2)CC1,-29.7% (inactive),

Compound,activation,activation [1] [%]
CCOC(=O)c1sc(/N=C/Nc2nc(C)c(C(=O)OCC)s2)nc1C,11.8% (inactive),
Cc1ccsc1C(=O)OCC(=O)c1cc(C)n(CC2CCCO2)c1C (stereo unspecified),57% (active),84.7
Fc1ccc2nc(N3CCCCC3)sc2c1,-23.5% (inactive),
Cn1c(=O)[nH]c(=O)c2c1nc(CN1CCN(c3ccccc3F)CC1)n2CCc1ccccc1,-6.4% (inactive),
COc1ccc(CCNC(=O)c2ccco2)cc1,-9.8% (inactive),
COc1ccc(OC)c2c1sc(=NC(=O)CN1C(=O)CCC1=O)n2C,-15.9% (inactive),
O=C(O)c1cccc2c1C(=O)N(C1CCCCC1)C2,-25.1% (inactive),
Cc1c(C(=O)NCC2CCCO2)sc2nc(-c3ccccc3)cn12 (stereo unspecified),-17.8% (inactive),
CCN(CC)S(=O)(=O)c1ccc2nc(CSc3nnnn3-c3ccc(O)cc3)[nH]c2c1,-21.4% (inactive),
O=C(CSCc1cccs1)N1CCCC1,-22.9% (inactive),
O=C(NCc1ccc(Cl)c(Cl)c1)c1cccnc1,10.2% (inactive),
CC(=O)Nc1ccc(S(=O)(=O)N2CCN(C3CCCCCCC3)CC2)cc1,-11.9% (inactive),
CN1C(=O)CC(N2CCN(c3ccccn3)CC2)C1=O (stereo unspecified),-14.2% (inactive),
CCN1CCCC1CNc1ncnc2c1[nH]c1ccc(F)cc12 (stereo unspecified),4.2% (inactive),
COc1ccccc1NC1=NC2(CCCC2)N=C(N)N1,5.5% (inactive),
Cc1cc(Cl)ccc1N1C(=O)CC(SCCC(=O)O)C1=O (stereo unspecified),15% (inactive),
O=C(c1cc(-c2ccc(O)cc2)on1)N1CCCc2ccccc21,15.4% (inactive),
COc1ccc(-c2ccc(-c3noc(-c4ccncc4)n3)c(OC)n2)cc1,-6.8% (inactive),
Cc1cc(NC(=O)CN2CCCCC2C)nc2c1c(=O)oc1ccccc12 (stereo unspecified),-16.9% (inactive),
O=C1CCCN1CCCNc1ncnc2c1[nH]c1ccccc12,6.8% (inactive),
